Laboratory results from PubChem BioAssay (Tox21).
“And” between values parts separate entries of the source, which are not always exact repeats. Equal entries are not always repeated. Results filed as inconclusive are left out. A structure can be active in one record and inactive in another. The source made the active and inactive calls. Unless noted, calls come from the whole dose curve; as a rule, active = well fitted curve in the direction sought with a large enough effect in the repeat runs; inconclusive = weak or mixed curves; inactive = no such curve, though single readings can be large; an effect the other way counts as inactive or inconclusive.

What was measured:
[1] = qHTS assay for small molecule agonists of the p53 signaling pathway (AID 651631; calls by dose curve; note: nearly all actives have a fitted effect of over 15% in size)
Summary of the method: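 Quantitative high-throughput format: 4,000 p53RE-bla HCT-116 cells/well, 5 h pre-incubation, 16 h compound exposure at 37 °C, 2 h room-temperature substrate step, fluorescence intensity measured.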

[2] = qHTS assay for small molecules that induce genotoxicity in human embryonic kidney cells expressing luciferase-tagged ATAD5 (AID 651632); note: nearly all actives have a fitted effect of over 15% in size
Summary of the method: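 Test compounds were delivered by pin tool onto HEK293T reporter cells (2,000/well) expressing ATAD5 fused to luciferase. After 16 hr at 37C, 5% CO2, Amplite was added for 30 min at room temperature and luminescence was measured.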

[3] = qHTS assay for small molecule agonists of the p53 signaling pathway - cell viability (AID 651633; calls by dose curve; note: nearly all actives have a fitted effect of over 30% in size; note: potency is the fitted concentration of half-maximal effect)
Summary of the method: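 p53RE-bla cells were treated with compound for 16 hours at 37 C. Cytotoxicity was then measured as CellTiter-Glo luminescence after 30 min at room temperature.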

[4] = qHTS assay for small molecules that induce genotoxicity in human embryonic kidney cells expressing luciferase-tagged ATAD5 - cell viability (AID 651634; calls by dose curve; note: nearly all actives have a fitted effect of over 25% in size)
Summary of the method: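 Quantitative high-throughput format. HEK293T cells expressing ATAD5 fused to luciferase were plated at 2,000 cells/well and treated 15.5 hr with compound versus DMSO. Viability was determined by fluorescent live-cell protease substrate, 30 min at 37C.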

[5] = qHTS assay for small molecule disruptors of the mitochondrial membrane potential - cell viability (AID 720634; calls by dose curve;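 note: human HepG2 liver cancer cells; series mostly up to about 83 µM; nearly all actives have a fitted effect of over 20% in size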)
Summary of the method: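 Same-well counter-screen: following the MMP dye addition, CellTiter-Glo was added to 1 hr compound-treated HepG2 cells and luminescence read after 30 min at room temperature.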

[6] = qHTS assay for small molecule disruptors of the mitochondrial membrane potential (AID 720635); note: potency is the fitted concentration of half-maximal effect
Summary of the method: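 HepG2 cells exposed to compound 1 hr at 37C, then Mito-MPS dye 30 min. Ratio read of aggregate (540/590 nm) versus monomer (490/535 nm) fluorescence.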

[7] = qHTS assay to test for compound auto fluorescence at 590 nm (red) in HepG2 cells (AID 720674)
Summary of the method: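 HepG2 cells, 2,000 per well in MEM with 10% FBS, attached overnight at 37 C, then got 23 nL compound or DMSO. After 1 hr at 37 C, 5% CO2, red fluorescence was read at 540/590 nm against Rose Bengal sodium as reference.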

[8] = qHTS assay to test for compound auto fluorescence at 535 nm (green) in HepG2 cells (AID 720675)
[9] = qHTS assay to test for compound auto fluorescence at 460 nm (blue) in HEK293 cells (AID 720678)
Summary of the method: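 Intrinsic compound fluorescence is recorded in live HEK293 cultures after overnight incubation at 37C, 5% CO2, using excitation 405 nm and emission 460 nm. Values are referenced to triamterene.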

[10] = qHTS assay to test for compound auto fluorescence at 590 nm (red) in HEK293 cells (AID 720679)
Summary of the method: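 Red autofluorescence, HEK293 cells: 2,000 cells/well; attach 4-5 hr 37C; add 23 nL cpd or DMSO; incubate o/n 37C 5% CO2; read Ex540/Em590; Rose Bengal sodium reference.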

[11] = qHTS assay to test for compound auto fluorescence at 535 nm (green) in HEK293 cells (AID 720680)
[12] = qHTS assay to test for compound auto fluorescence at 460 nm (blue) in HEK293 cell free culture (AID 720681)
Summary of the method: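 Compounds were added to cell-free DMEM with 10% FBS and fluorescence read directly. The blue channel used 405 nm excitation and 460 nm emission, with triamterene as the reference fluorophore.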

[13] = qHTS assay to test for compound auto fluorescence at 535 nm (green) in HEK293 cell free culture (AID 720682)
Summary of the method: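 Measurement is a direct plate read of green fluorescence (485 nm in, 535 nm out) after compound addition to serum-supplemented DMEM lacking cells, with fluorescein used to express intensities.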

[14] = qHTS assay to test for compound auto fluorescence at 590 nm (red) in HEK293 cell free culture (AID 720683)
Summary of the method: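 Cell-free wells of DMEM with 10% FBS received compound, and intrinsic fluorescence was read at excitation/emission 540/590 nm. Values expressed as equivalence to Rose Bengal sodium.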

[15] = qHTS assay to test for compound auto fluorescence at 460 nm (blue) in HepG2 cell free culture (AID 720685)
Summary of the method: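 Cell-free plates of MEM plus 10% FBS received 23 nL compound or DMSO vehicle; blue-channel (405/460 nm) intensity scored against triamterene as reference fluorophore.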

[16] = qHTS assay to test for compound auto fluorescence at 535 nm (green) in HepG2 cell free culture (AID 720686)
[17] = qHTS assay to test for compound auto fluorescence at 460 nm (blue) in HepG2 cells (AID 720687)
Summary of the method: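 HepG2 cells in MEM with 10% FBS, attached overnight at 37 C, were exposed to compound or DMSO for 1 hr at 37 C, 5% CO2. Blue fluorescence was read at 405/460 nm, with triamterene as reference fluorophore.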

[18] = qHTS assay to test for compound auto fluorescence at 590 nm (red) in HepG2 cell free culture (AID 720684)
Summary of the method: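 Auto fluorescence equivalency versus Rose Bengal sodium, red channel Ex/Em 540/590 nm; compounds in cell-free MEM/10% FBS; DMSO vehicle control.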

[19] = biological target: Glucocorticoid receptor (Homo sapiens) (UniProt P04150); experiment: qHTS assay to identify small molecule agonists of the glucocorticoid receptor (GR) signaling pathway (AID 720691; active = well fitted activation curve with a large enough effect in the signal ratio in the repeat runs, not every such curve was filed as active; the % refers to the signal ratio)
Summary of the method: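 A HeLa cervical cancer line expressing GR and a glucocorticoid response element-driven beta-lactamase gene is treated with compounds for 18 h; LiveBLAzer B/G FRET substrate is then applied and fluorescence read.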

[20] = biological target: Glucocorticoid receptor (Homo sapiens) (UniProt P04150); experiment: qHTS assay to identify small molecule antagonists of the glucocorticoid receptor (GR) signaling pathway (AID 720692; active = well fitted inhibition curve with a large enough effect in the signal ratio in the repeat runs, not every such curve was filed as active; the % refers to the signal ratio)
Summary of the method: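 GRE-bla HeLa line, dex-stimulated (5 nM final). Compound exposure 18 h, 37 C. Beta-lactamase FRET read after 2 h RT substrate.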

Measured: Potency

Chain of Glucocorticoid receptor (Homo sapiens) (P04150 whole entry, looked up): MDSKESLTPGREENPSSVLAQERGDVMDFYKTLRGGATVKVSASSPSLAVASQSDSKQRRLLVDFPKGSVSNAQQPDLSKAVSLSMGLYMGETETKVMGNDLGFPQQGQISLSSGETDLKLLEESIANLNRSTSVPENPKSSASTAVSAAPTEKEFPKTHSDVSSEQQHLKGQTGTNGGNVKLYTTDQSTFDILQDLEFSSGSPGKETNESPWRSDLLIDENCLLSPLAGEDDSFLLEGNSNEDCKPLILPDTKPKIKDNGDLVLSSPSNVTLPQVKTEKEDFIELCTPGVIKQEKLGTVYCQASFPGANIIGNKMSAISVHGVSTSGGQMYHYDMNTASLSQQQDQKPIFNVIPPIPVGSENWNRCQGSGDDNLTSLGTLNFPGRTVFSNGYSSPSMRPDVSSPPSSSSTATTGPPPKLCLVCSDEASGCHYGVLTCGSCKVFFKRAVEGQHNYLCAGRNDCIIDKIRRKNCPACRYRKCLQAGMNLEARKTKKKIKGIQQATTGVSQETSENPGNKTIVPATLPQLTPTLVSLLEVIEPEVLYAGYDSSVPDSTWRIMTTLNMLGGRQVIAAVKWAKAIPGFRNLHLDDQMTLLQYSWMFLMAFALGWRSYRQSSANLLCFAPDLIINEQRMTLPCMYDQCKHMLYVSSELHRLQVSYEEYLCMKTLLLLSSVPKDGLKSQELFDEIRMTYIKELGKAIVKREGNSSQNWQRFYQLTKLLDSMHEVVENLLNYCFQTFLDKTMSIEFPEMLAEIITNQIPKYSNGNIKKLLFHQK

CC1NCCOC1c1ccccc1 (configuration not stated)
inactive: [1] | [2] | [3] | [4] | [5] | [6] | [7] | [8] | [9] | [10] | [11] | [12] | [13] | [14] | [15] | [16] | [17]

CS(=O)(=O)Cl
inactive: [1] | [2] | [3] | [4] | [5] | [6] | [7] | [9] | [10] | [11] | [13] | [14] | [16] | [17]

COC(=O)[C@@H](N)CCCN/C(N)=N/[N+](=O)[O-]
inactive: [1] | [2] | [3] | [4] | [5] | [6] | [7] | [8] | [9] | [10] | [11] | [12] | [14] | [18] | [15] | [16] | [17] | [19]

CC(C)(C)c1cc(O)ccc1O
inactive and 22.1 µM (active): [6]
inactive: [1] | [2] | [4] | [5] | [7] | [8] | [9] | [10] | [11] | [12] | [13] | [14] | [18] | [16] | [17] | [19] | [20]
inactive and 29.8 µM (active): [3]

Oc1ccc(Cc2ccc(O)cc2)cc1
inactive: [1] | [2] | [3] | [4] | [5] | [7] | [8] | [10] | [11] | [12] | [13] | [14] | [18] | [15] | [16] | [17] | [19]
active: [6] 54.9 µM

C=C1CC[C@@]2(O)[C@H]3Cc4ccc(O)c5c4[C@@]2(CCN3CC2CC2)[C@H]1O5
inactive: [1] | [2] | [3] | [4] | [5] | [6] | [7] | [8] | [9] | [10] | [11] | [12] | [13] | [14] | [18] | [15] | [16] | [17] | [19]

CCC(C(N)=O)N1CCCC1=O (configuration not stated)
inactive: [1] | [2] | [3] | [4] | [5] | [7] | [8] | [9] | [10] | [11] | [12] | [13] | [14] | [18] | [15] | [16] | [17]
